Each structure is given as a SMILES string. Hit rate of the full screen: of about 2,200 compounds, about 530 (24%) were called active. A selection follows. Measured potencies and affinities stand elsewhere. A number with no mark means an inactive call.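 How the source made its calls: active means inhibition above a set limit at one or more concentrations of the dose series; inactive means inhibition under that limit at every dose.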

Here are results for 88 molecules from PubChem BioAssay AID2401 (Southern Research Specialized Biocontainment Screening …, 2010).

A short description of the assay: S. Typhimurium nonspecific reporter signal inhibition – Salmonella Typhimurium, GFP fluorescence, counter-screen for PhoP regulon inhibitor project, dose response (AID 2401).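 Further: S. typhimurium with Mg-insensitive nmpC-GFP reporter grown at 10 µM Mg2+; drop in reporter fluorescence reflects general culture growth inhibition.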 As to conditions: 4 h; series mostly up to 150 µM; inhibition: at the top concentration. (The purpose of a counterscreen is to sort out artefacts and off-target activity.)
Broadly, the inhibition is the drop in the measured response relative to a control, in per cent. Turning to `C/C(=N\NC(=S)Nc1ccc(F)cc1)c1ccc2c(c1)OCCO2`, the “inhibition” value is -15.3%.

On to `Nc1nonc1-n1nnc(C(=O)N/N=C/c2ccc(Br)cc2)c1CSC1=NCCS1`, for which the “inhibition” value is 5.01%.

For the molecule `COc1cccc(C=NCCNC(=O)c2nonc2N)c1O`, the “inhibition” value is 6.54%.

On to `Nc1nonc1C(=O)NCCN=Cc1cc(Cc2ccccc2)cc(Br)c1O`, for which the “inhibition” value is 22.3%.

With `COC(=O)Cc1c(C)nc2nc(NCc3ccc(Cl)cc3)[nH]n2c1=O`, the “inhibition” value is 10.4%.

On to `CC(C)CNC(=S)NC1CCCC1`, for which the “inhibition” value was -23.4%.

As for `O=C(OCC(=O)c1ccccc1Cl)c1cnccn1`, the “inhibition” value was -6.43%.

Regarding `Cc1ccc(C(=O)C2COC(=O)C2)cc1` (stereo not drawn), the “inhibition” value is 34.6%.

Consider `COc1ccc(S(=O)(=O)N2CCN(C(=O)c3c(C)nn(-c4ccccc4)c3Cl)CC2)cc1`, for which the “inhibition” value was -2.31%.

`COc1ccccc1CC(=O)N1CCN(c2ccccn2)CC1`: the “inhibition” value was -17.2%.

With `COc1ccc(-n2c(C)cc(C(=O)Cn3nc(C(=O)O)c4ccccc4c3=O)c2C)cc1`, the “inhibition” value is 4.51%.

Turning to `O=C(CN1CCCCC1)Nc1cccc2c1OCO2`, the “inhibition” value is -1.21%.

As to `COc1ccccc1NS(=O)(=O)c1cc(NC(=S)Nc2cc(C)cc(C)c2)ccc1Cl`, the “inhibition” value was -3.8%.

As to `O=S(=O)(Nc1cc(Sc2cccc3cccnc23)c(O)c2ccccc12)c1ccc(F)cc1`, the “inhibition” value is 8.76%.

For the molecule `COC(=O)c1ccc(Sc2ccccc2NS(=O)(=O)c2ccc(C)cc2)nc1`, the “inhibition” value was -13.9%.

With `COCCCNc1ccnc2c(Cl)cccc12`, the “inhibition” value was 21.8%.

Take `O=C(c1ccco1)N1CCN(c2ncnc3c2[nH]c2ccccc23)CC1`: the “inhibition” value was 16.8%.

Turning to `CN(CC(=O)NCc1cccc(F)c1)C(=O)c1ccco1`, the “inhibition” value was -15.9%.

Turning to `CC(=O)Nc1cccc(-c2csc(Nc3cccc(C)n3)n2)c1`, the “inhibition” value was -14.5%.

Consider `Cc1ccc(-n2c(C)cc(C3=NNC(=NC4CC4)SC3)c2C)cc1C`, for which the “inhibition” value is -9.06%.

For `COc1ccc(NC(=O)c2sccc2SCC#N)cc1`, the “inhibition” value was -16.1%.

For the molecule `CCOC(=O)CN1C(=O)C(C)(C)Oc2ccc(C(=O)Nc3ccccc3OC)cc21`, the “inhibition” value was -23.6%.

`C=CCSC1=Nc2sccc2C2=NC(=O)CN12`: the “inhibition” value is -27.7%.

As for `Cc1ccn2cc(CSc3ccccc3N)nc2c1`, the “inhibition” value was -24.9%.

Turning to `COc1cccc(N=Cc2c[nH][nH]c2=O)c1`, the “inhibition” value is 3.08%.

Regarding `CO/N=C\CC(=O)Nc1ccc(F)cc1`, the “inhibition” value was -33.4%.

In the case of `COc1ccccc1N1CCN(C(=O)CSc2nc3ccccc3o2)CC1`, the “inhibition” value was -12.1%.

Regarding `CCC(C)NC(=O)c1ccccc1NC(=O)C(C)N(c1ccccc1)S(C)(=O)=O` (stereo not drawn), the “inhibition” value was -16.5%.

In the case of `FC(F)(F)COc1nc(OCC(F)(F)F)nc(N2CCN(c3ccccc3)CC2)n1`, the “inhibition” value was -20.4%.

Turning to `CC(=O)Nc1nc2nc(-c3ccccc3)cc(-c3ccccc3)n2n1`, the “inhibition” value was 3.38%.

As for `Cc1cccc(Sc2c([N+](=O)[O-])ncn2C)c1`, the “inhibition” value was 14.8%.

With `S=C(NCc1cccnc1)Nc1ccc(Cl)c(Cl)c1`, the “inhibition” value is 18.6%.

On to `Cn1ccnc1C(O)c1ccc(OCc2ccccc2)cc1` (stereo not drawn), for which the “inhibition” value is 6.64%.

`O=C(c1cnsn1)N1CCN(c2ccccc2)CC1`: the “inhibition” value was -32.8%.

Regarding `O=C(Nc1ccc(F)cc1)c1ccccc1F`, the “inhibition” value is -15.6%.

Turning to `CC(C)(C)NS(=O)(=O)c1ccc(CCC(=O)N2CCOCC2)cc1`, the “inhibition” value was -24.9%.

As for `O=[N+]([O-])c1ccc(-n2nnnc2-c2ccccc2)c([N+](=O)[O-])c1`, the “inhibition” value is 24.5%.

As to `O=c1ccc2ccc(Oc3ccc([N+](=O)[O-])cc3[N+](=O)[O-])cc2o1`, the “inhibition” value was -5.81%.

On to `O=C(Nc1ccccc1)Oc1ccc[nH]c1=O`, for which the “inhibition” value was 17.1%.

In the case of `Cc1ccc(N)cc1-n1c(C)ccc1C`, the “inhibition” value is 7.88%.

Turning to `O=C(CC(NS(=O)(=O)c1ccc(Cl)cc1)c1ccco1)N1CCc2ccccc21` (stereo not drawn), the “inhibition” value is -10.5%.

With `CC1CCN(C(=O)c2ccc3c(c2NCCO)C(=O)c2ccccc2C3=O)CC1`, the “inhibition” value is 6.14%.

On to `CC(=O)Cn1cnc2sc(-c3ccccc3)cc2c1=O`, for which the “inhibition” value is -20.4%.

Turning to `COCCn1cc(C(=O)N2CCC(C)CC2)c2c3ccccc3n(C)c2c1=O`, the “inhibition” value is -24.8%.

As for `Oc1ccccc1-c1nc(/C=C/c2ccccc2)nn1-c1ccccc1`, the “inhibition” value is -15.6%.

Turning to `Cc1ccc(Cn2cnc3ccccc32)cc1`, the “inhibition” value is -24.4%.

Turning to `COc1cc(NC(=O)Nc2cccc(Cl)c2)c(OC)cc1NC(=O)CN1CCCCC1`, the “inhibition” value is 1.04%.

For the molecule `O=C(NCCCc1ccccc1)Nc1cccc(Cl)c1`, the “inhibition” value is -6.65%.

Turning to `CCCOc1ccc(C(=O)C(CCC(CNCC)C(=O)c2ccc(OCCC)cc2)CNCC)cc1` (stereo not drawn), the “inhibition” value was 11.4%.

Take `O=C1c2ccccc2C(=O)N1CCc1csc(-c2cccc(Cl)c2)n1`: the “inhibition” value was -25.4%.

With `CCOC(=O)c1ccc2c(c1)C(=O)N(C1CCCCC1)C2=O`, the “inhibition” value was -9.18%.

As to `CC(=O)c1ccc(NC(=S)NC(NC(=O)c2ccco2)C(Cl)(Cl)Cl)cc1` (stereo not drawn), the “inhibition” value was 26%.

`O=[N+]([O-])c1cccc(CN(CCO)Cc2ccccc2)c1`: the “inhibition” value is -14.6%.

As for `Nc1nc(CSc2nc3ccccc3[nH]2)nc(N2CCOCC2)n1`, the “inhibition” value is -10.8%.

For the molecule `COC(=O)c1ccc(C(=O)OC)c(NC(=O)COc2ccccc2OC)c1`, the “inhibition” value is -16.4%.

As for `CCN(CC)c1ccc(S(=O)(=O)Nc2cc(Cl)ccc2Cl)cc1NC(=S)NC(=O)C1CCCC1`, the “inhibition” value is -23.8%.

For the molecule `O=C1/C(=C/c2ccccc2)NC(=S)N1C(c1ccccc1)c1ccccc1`, the “inhibition” value was -5.32%.

`CCN(CC)S(=O)(=O)c1cccc(NC(=O)Nc2cccc(C(F)(F)F)c2)c1`: the “inhibition” value was -36.2%.

Turning to `Fc1cc(Br)ccc1NC(=S)Nc1ccccc1`, the “inhibition” value is -47.3%.

With `Nc1ccc2c(c1)C(=O)N(CC1CCCO1)C2=O` (stereo not drawn), the “inhibition” value is 4.4%.

As for `Cc1cccc(C(=O)O/N=C2\CCSc3ccc(C)cc32)c1`, the “inhibition” value was -18.9%.

For `CCOC(=O)c1cnc2ccc(OC)cc2c1Nc1ccc2c(c1)OCCO2`, the “inhibition” value is -24.2%.

For `Cc1cccc(C)c1OCC(=O)Nn1c(COc2ccccc2)nc2ccccc2c1=O`, the “inhibition” value was -32.7%.

For the molecule `Cn1c(COc2ccccc2)nnc1SCc1nc2ccccc2[nH]1`, the “inhibition” value was -16.3%.

For the molecule `COc1ccccc1-n1c(SCc2cc(=O)oc3cc(O)ccc23)nc2ccccc2c1=O`, the “inhibition” value was 1.45%.

On to `COc1cccc(/C=N/n2c(C)nc3ccccc3c2=O)c1O`, for which the “inhibition” value is -21.2%.

For `Nc1nc2ccccc2n1/N=C/c1ccc(-c2ccccc2)o1`, the “inhibition” value was -7.01%.

For `O=C(Nc1ccc2snnc2c1)Nc1cccc2ccccc12`, the “inhibition” value was 9.59%.

`CCOC(=O)C1=C(C)NC(SCc2cc(=O)[nH][nH]2)=C(C#N)C1c1cccs1` (stereo not drawn): the “inhibition” value was -5.57%.

`COc1ccc(C2CC(c3ccccc3)=NN2C(=O)COC(=O)c2cccnc2)cc1` (stereo not drawn): the “inhibition” value was -24%.

Regarding `O=C(CN1C(=O)COc2ccccc21)Nc1ccc(F)cc1`, the “inhibition” value is -5.72%.

`CCCCn1c(=N)n(CC(=O)C(C)(C)C)c2ccccc21`: the “inhibition” value is -16.4%.

Regarding `Brc1ccc2nc3c(n2c1)CCCC3`, the “inhibition” value is 18.8%.

In the case of `CCCCn1c(NCCO)nc2ccccc21`, the “inhibition” value is -5.95%.

As for `Cc1ccc(O)c(-c2cc(-c3ccccc3C)[nH]n2)c1`, the “inhibition” value is 20.4%.

On to `COC(=O)c1c(C)[nH]c(C(C)=O)c1C`, for which the “inhibition” value is -11.6%.

For the molecule `CCN(CC(=O)Nc1ccc(N2CCOCC2)cc1)Cc1nc2ccccc2c(=O)[nH]1`, the “inhibition” value was -1.68%.

Consider `O=C(Cn1nc(Cl)nc1Cl)c1ccc2c(c1)OCCO2`, for which the “inhibition” value was -12.9%.

For `COc1ccc(Nc2ccc3c(c2)=NC2(CCCCC2)[N+]=3[O-])cc1`, the “inhibition” value was -31.7%.

In the case of `CCOC(=O)N1CCN(C(=O)C(NC(=O)c2ccc(CC)cc2)C(C)C)CC1` (stereo not drawn), the “inhibition” value was -17.5%.

As for `CC(C)CCNC(=O)C(c1ccco1)N(Cc1ccc(F)cc1)C(=O)c1snc(C(N)=O)c1N` (stereo not drawn), the “inhibition” value was -10.9%.

`O=C1c2ccccc2-c2onc3ccc(NCc4ccco4)c1c23`: the “inhibition” value was 19.4%.

On to `CCOC(=O)c1c(C)[nH]c(C)c1C(=O)COC(=O)/C=C/c1cccc(F)c1`, for which the “inhibition” value is -31.3%.

In the case of `COC(=O)c1ccccc1NC(=O)CS(=O)(=O)Cc1nc(-c2ccc(C)cc2)oc1C`, the “inhibition” value is -9.73%.

Turning to `Cc1ccc(CNC(=O)c2cccc(S(C)(=O)=O)c2)cc1`, the “inhibition” value was -21.4%.

On to `CCOC(=O)CC(=O)CSc1nc2c(c(C)c1C#N)CCC2`, for which the “inhibition” value is -22.8%.

`CCn1c(SCc2nc3scc(-c4ccccc4)c3c(=O)[nH]2)nnc1-c1cccs1`: the “inhibition” value is 27.8%.

Regarding `CN1c2ccccc2C(C)(C)[C@]12C=Cc1cc(O)ccc1O2`, the “inhibition” value is 2.19%.
